Bioassay records as filed in PubChem BioAssay.
The list is not random: actives were taken first. Their share in the collection is about 2%.
CHT allo act = human CHT allosteric activation; Q9GZV3; 310,000 compounds, 0.49% hits; B-score at 10 µM; CHT-expressing cells, membrane potential dye, choline EC20; hits give high values; LV-AA mutant CHT in HEK293 cells; AID 488977;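 active = initial fluorescence not abnormally high and integrated response B-score, plate-corrected, over 3 SD above library mean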
Kir21 inh = blocks the mouse Kir2.1 inward-rectifier potassium channel | P35561 | HEK293-Kir2.1, FluxOR thallium flux fluorescence; hits give low values | B-score at 10 µM | 310,000 compounds, 0.85% hits | AID 1672;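 active = fluorescence ratio B-score at or below minus 3 SD of library scores, with starting-brightness B-score within 2 SD, cut at about -4.2 in these data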;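 note: channel flux triggered by added potassium and thallium sulfate stimulus; B-score of peak minus minimum fluorescence over baseline after thallium stimulus; more negative B-score means stronger Kir2.1 block with less thallium influx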
Target sequence (P35561 whole entry, looked up): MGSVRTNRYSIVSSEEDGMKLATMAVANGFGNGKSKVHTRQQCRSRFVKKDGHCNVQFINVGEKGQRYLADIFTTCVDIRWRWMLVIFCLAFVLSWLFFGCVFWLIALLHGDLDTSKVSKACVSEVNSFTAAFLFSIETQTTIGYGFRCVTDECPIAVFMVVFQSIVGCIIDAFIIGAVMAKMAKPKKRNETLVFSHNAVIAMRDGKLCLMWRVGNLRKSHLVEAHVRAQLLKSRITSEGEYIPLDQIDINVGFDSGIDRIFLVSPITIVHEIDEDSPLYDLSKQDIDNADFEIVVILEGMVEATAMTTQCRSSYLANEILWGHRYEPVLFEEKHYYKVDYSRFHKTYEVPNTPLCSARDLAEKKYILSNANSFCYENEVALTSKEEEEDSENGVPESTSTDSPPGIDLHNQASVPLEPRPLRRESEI
CHT inh = inhibits the human high affinity choline transporter | AID 488975 | B-score at 10 µM | 310,000 compounds, 0.86% hits | CHT-expressing cells, membrane potential dye, choline response; hits give low values;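 active = B-score over 3 SD under the library average, and starting fluorescence ratio not unusually high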;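 note: choline stimulus applied at its EC90 after an EC20 pre-addition; B-score computed on integrated fluorescence ratio after choline addition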
TAG inh = inhibitors of triacylglycerol accumulation. H9c2 cells, Nile Red lipid (TAG) fluorescence; cells loaded with 200 µM oleic acid. inhibition, % at 12.5 µM. 230,000 compounds, 0.66% hits;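 active = pattern-corrected inhibition of lipid staining of at least 50% with the nuclear-stain viability signal not falling by more than 50%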
hERG inh = counter-screen for Kir2.1 inhibitors: effect on human hERG | shares compounds with Kir21 inh | hERG-expressing cells, thallium flux | inhibition, % at 10 µM | 320 compounds, 20% hits | AID 2236;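 note: host cells are CHO cells stably expressing hERG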
KCNK9 inh = selectivity of Kir2.1 inhibitors: effect on human KCNK9; KCNK9-expressing cells, ion flux inhibition; inhibition, % at 10 µM; shares compounds with Kir21 inh; AID 2329; 320 compounds, 5% hits
Kir21 ephys inh = blocks mouse Kir2.1 current in automated electrophysiology; Kir2.1 cells, automated patch-clamp current inhibition; AID 463252; 320 compounds, 71% hits; inhibition, % at 25 µM; shares compounds with Kir21 inh
CHT inh conf = confirmation of human choline transporter CHT inhibitors | shares compounds with CHT inh | CHT activity remaining % of control (hits give low values), % at 10 µM | CHT-expressing cells, choline membrane potential dye; LV-to-AA substituted CHT, HEK293 cells | AID 493221 | 2,400 compounds, 70% hits;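 active = choline transporter activity left, mean of duplicates at 10 µM, below buffer-only control mean minus 3 SD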;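 note: depolarization triggered by choline at its EC90 following an EC20 pre-addition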
HEK293 CHT ctr = counter-screen for CHT inhibitors: effect in parental HEK293 cells. shares compounds with CHT inh. membrane potential dye, choline response; active = decrease or increase beyond buffer ±3SD. membrane potential ratio readout (active if shifted either direction beyond buffer ±3SD; no single direction) at 10 µM. 2,400 compounds, 4% hits. AID 493222;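 note: parental cells lack the transporter so any hit is non-specific; ratio is peak minus trough fluorescence over baseline after EC90 choline challenge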
CHT activ conf = confirmation of human choline transporter (CHT) activators | CHT-expressing cells, membrane potential dye fluorescence (FDSS); % of choline EC20–EC90 response window; HEK293 expressing CHT LV-AA mutant; choline added at its EC20 | shares compounds with CHT allo act | AID 504833 | 2,500 compounds, 91% hits | activation, % at 10 µM;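 active = primary screen active, with duplicate mean activation above negative control mean plus 3 SD, cut at about 11% in these data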
HEK293 MP dye = counter-screen for CHT activators: effect in parental HEK293 cells. AID 623908. ratio readout change at 10 µM, hits read low. 2,500 compounds, 62% hits. shares compounds with CHT allo act. membrane potential dye fluorescence (FDSS); measured after EC20 choline addition;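 active = duplicate-averaged ratio beyond 3 SD from buffer wells, up or down, though filed actives are nearly all decreases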
Large screens that a line does not name were inactive (follow-up assays come after a bar, where shown). Unless noted, the rule behind the calls is not given here.

COc1ccc(Cl)cc1NC(=O)C1COc2ccccc2O1 (stereo unspecified)	none
CCc1ccc(S(=O)(=O)NCCOc2cccc3cccnc23)cc1	Kir21 inh -6.97 | hERG inh inactive | KCNK9 inh inactive | Kir21 ephys inh inactive
COc1ccc(S(=O)(=O)N2CCCCC2)cc1NS(=O)(=O)c1ccc(CNC(C)=O)cc1	none (no result: CHT allo act, Kir21 inh, CHT inh)
O=C(CNC(c1ccccc1)c1ccccc1)Nc1ccccc1-c1ccccc1	none (no result: TAG inh)
CN(C)CC1CCCCC1C1(O)c2ccccc2CSc2sccc21 (stereo unspecified)	Kir21 inh -5.71 | hERG inh inactive | KCNK9 inh inactive | Kir21 ephys inh inactive | CHT activ conf 13.3 | HEK293 MP dye inactive
CC(C)CCC(CCNCc1ccccn1)c1ccc(Cl)cc1 (stereo unspecified)	Kir21 inh -6.7 (no result: TAG inh) | hERG inh 70.0% | KCNK9 inh inactive | Kir21 ephys inh inactive | CHT activ conf 32.7 | HEK293 MP dye inactive
CCc1ccc(/C=C2/SC(=S)N(CCC(=O)NCCCN3CCOCC3)C2=O)cc1	none
NS(=O)(=O)c1ccc(CCNC/C=C/c2ccccc2)cc1	none
COCCNCC(O)CON=C1c2ccccc2-c2ccccc21 (stereo unspecified)	Kir21 inh -7.02 | hERG inh inactive | KCNK9 inh inactive | Kir21 ephys inh 18.7%
Cc1onc(-c2ccccc2)c1CNS(=O)(=O)c1cccc(Cl)c1	Kir21 inh -9.8 | hERG inh inactive | KCNK9 inh inactive | Kir21 ephys inh 12.4%
N#Cc1ccc(CSc2ccc(S(=O)(=O)N3CCCC3)cn2)cc1	none (no result: CHT allo act, Kir21 inh, CHT inh)
CCCCOc1c(Br)cc(/C=N/O)cc1OCC	Kir21 inh -7.3 | hERG inh inactive | KCNK9 inh inactive | Kir21 ephys inh 11.1%
CCOC(=O)C1C(=O)NC(c2ccccc2)=NC1c1cccc(Br)c1 (stereo unspecified)	none
COc1ccnc(N2CCN(c3ccccc3)CC2)c1C#N	CHT inh -8.3 (no result: TAG inh) | CHT inh conf inactive | HEK293 CHT ctr inactive
COc1cccc(OC)c1OCCOc1ccccc1OC(C)C	Kir21 inh -11.1 | hERG inh inactive | KCNK9 inh inactive | Kir21 ephys inh 42.5%
c1cc(CN2CCCCC2)cc(OCCCNc2nc3ccccc3s2)c1	Kir21 inh -7.3 | hERG inh inactive | KCNK9 inh inactive | Kir21 ephys inh 48.2%
O=C(CCCN1CCC(O)(c2cccc(C(F)(F)F)c2)CC1)c1ccc(F)cc1	none (no result: Kir21 inh)
COc1ccccc1C(CC(=O)Nc1ccccc1C)c1ccc(OC(C)C)cc1 (stereo unspecified)	none
CN1CCN(C(=O)CCCN2C(=O)/C(=C/c3cccc(Br)c3)SC2=S)CC1	none (no result: CHT allo act, CHT inh, TAG inh)
CC(C)=CCN1CCN(Cc2cn[nH]c2C2CCCCC2)CC1CCO (stereo unspecified)	none (no result: TAG inh)
CNC(=S)N1CCN(c2c(F)cc3c(=O)c(C(=O)O)cn(C4CC4)c3c2OC)CC1C (stereo unspecified)	none
Cn1c(-c2ccc(F)cc2)cnc1NCc1ccc(F)cc1	Kir21 inh -10.2 | hERG inh inactive | KCNK9 inh inactive | Kir21 ephys inh 59.9%
Cc1ccc(C(=O)N/C(=C/c2cccs2)C(=O)N2CCCCCC2)cc1	none (no result: TAG inh)
O=C(Cn1ncc2c3ccccc3n(Cc3ccccc3)c2c1=O)NCCCN1CCCC1	CHT inh -9.05 (no result: TAG inh) | CHT inh conf 24.6% | HEK293 CHT ctr inactive
Cc1ccc(NC(=S)N2CCC(c3ccccc3)C2)c(Cl)c1 (stereo unspecified)	none
CC1(C)CC2CC(C)(CN2C(=O)CCCN2C(=O)c3ccccc3C2=O)C1 (stereo unspecified)	CHT inh -6.78 | CHT inh conf 48.2% | HEK293 CHT ctr inactive
Cc1cc(OCC(O)CN2CCc3ccccc3C2)cc(C(C)C)c1 (stereo unspecified)	Kir21 inh -13.1 (no result: TAG inh) | hERG inh 58.0% | KCNK9 inh inactive | Kir21 ephys inh 6.0%
CN1CCN(c2ccc(Cl)cc2NC(=O)C2COc3ccccc3O2)CC1 (stereo unspecified)	none | CHT activ conf inactive | HEK293 MP dye inactive
OCc1ccccc1OCCOc1ccc(Cl)c2cccnc12	CHT inh -9.7 (no result: TAG inh) | CHT inh conf 44% | HEK293 CHT ctr inactive
COc1cc(C(=O)NC2CC(C)(C)CC(C)(C)C2)ccc1OC1CCN(C(C)=O)CC1	CHT inh -6.9 | CHT inh conf 4.8% | HEK293 CHT ctr inactive
Nc1ccc(-c2ccc(N)cc2C(F)(F)F)c(C(F)(F)F)c1	Kir21 inh -6.4, CHT inh -5.75 | hERG inh inactive | KCNK9 inh 48.0% | Kir21 ephys inh inactive | CHT inh conf 50.7% | HEK293 CHT ctr inactive
Cc1ccc(CNS(=O)(=O)c2c(C)[nH]c(C)c2C(=O)N2CCCCC2)o1	none (no result: TAG inh)
CC(=O)NCCc1nc2ccccc2n1CCc1ccccc1	none (no result: CHT allo act, CHT inh)
CSCc1ccc(C(=O)N2CCCC(Nc3ccc(F)cc3)C2)o1 (stereo unspecified)	Kir21 inh -5.72, CHT inh -5.2 | hERG inh inactive | KCNK9 inh inactive | Kir21 ephys inh 28.7% | CHT inh conf inactive | HEK293 CHT ctr inactive
Cc1cc(C)c(C)c(S(=O)(=O)NCC(=O)Nc2ccccc2F)c1C	Kir21 inh -6.93 (no result: CHT allo act, CHT inh) | hERG inh inactive | KCNK9 inh inactive | Kir21 ephys inh inactive
Nc1ccc(C(O)(C(F)(F)F)C(F)(F)F)cc1	none (no result: TAG inh)
O=c1c(Cc2ccccc2)c(O)ccn1Cc1ccco1	none
Oc1ccc(Cl)cc1C1=NNC(c2cccs2)C1 (stereo unspecified)	none
Cc1ccsc1/C=N/Nc1nc(=O)[nH]nc1C	none (no result: TAG inh)
O=C(CCCN1C(=O)/C(=C/c2ccccc2)SC1=S)N1CCOCC1	CHT inh -5.64 (no result: TAG inh) | CHT inh conf inactive | HEK293 CHT ctr inactive
CN1CCc2c(n(CC(O)CNCc3ccccc3)c3ccccc23)C1=O (stereo unspecified)	Kir21 inh -6.02 (no result: TAG inh) | hERG inh inactive | KCNK9 inh 31.0% | Kir21 ephys inh inactive
